Test results taken from PubChem BioAssay (Tox21).
Several values for one entry are separate records, joined by “and”; a condition that tells them apart may be missing. Equal entries are not always repeated. Results filed as inconclusive are left out. Entries that show only a call come without a potency. Some compounds were tested as several samples or in several runs, with calls that do not always agree. Activity calls are given as the source filed them. Unless noted, calls come from the whole dose curve; as a rule, active = well fitted curve in the direction sought with a large enough effect in the repeat runs; inconclusive = weak or mixed curves; inactive = no such curve, though single readings can be large; an effect the other way counts as inactive or inconclusive.

Experiments:
[1] = A CellTox Green Cytotoxicity Assay to monitor cytotoxicity in HepG2 cells - 0 hour (AID 1224882); note: nearly all actives have a fitted effect of over 35% in size; note: potency is the fitted concentration of half-maximal effect
Outline: (§1)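 HepG2, 600 cells/well premixed w/ CellTox Green; 5 h settle, 37 C/5% CO2; pintool cpd add (DMSO); 37 C, 40 h; fluorescence read at 0, 8, 16, 24, 32, 40 h.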

[2] = A CellTox Green Cytotoxicity Assay to monitor cytotoxicity in HepG2 cells - 32 hour (AID 1224883); note: nearly all actives have a fitted effect of over 50% in size; note: potency is the fitted concentration of half-maximal effect
Outline: as §1

[3] = A CellTox Green Cytotoxicity Assay to monitor cytotoxicity in HEK293 cells - 8 hour (AID 1224884); note: nearly all actives have a fitted effect of over 35% in size; note: potency is the fitted concentration of half-maximal effect
Outline: (§2)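 Read-out: fluorescence of a cell-impermeant cyanine dye staining DNA of dead cells, proportional to cytotoxicity. HEK293, 600 cells/well with reagent, compound (23 nL DMSO) added after 5 h; reads at 0, 8, 16, 24, 32, 40 h.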

[4] = qHTS RealTime-Glo MT Cell Viability Assay in HEK293 cells - 8 hour (AID 1224887); note: nearly all actives have a fitted effect of over 50% in size; note: potency is the fitted concentration of half-maximal effect
Outline: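 Luminescence readout at each listed time point; HEK293, 600 cells/well, RealTime-Glo MT reagent added with cells; compounds pinned (23 nL in DMSO) after 5 h at 37 C; continuous culture at 37 C.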

[5] = A CellTox Green Cytotoxicity Assay to monitor cytotoxicity in HEK293 cells - 16 hour (AID 1224888); note: nearly all actives have a fitted effect of over 35% in size; note: potency is the fitted concentration of half-maximal effect
Outline: as §2

[6] = qHTS RealTime-Glo MT Cell Viability Assay in HepG2 cells - 0 hour (AID 1224889); note: nearly all actives have a fitted effect of over 50% in size
Outline: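 Cells + NanoLuc/prosubstrate dispensed (600 cells/well) → 5 h at 37 C/5% CO2 → compounds in DMSO transferred → 40 h incubation at 37 C, luminescence read at 0, 8, 16, 24, 32, 40 h.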

[7] = qHTS assay to identify small molecule antagonists of the estrogen receptor alpha (ER-alpha) signaling pathway using the BG1 cell line in the presence of 0.1 nM 17-beta-estradiol - cell viability counter screen (AID 1259241); note: nearly all actives have a fitted effect of over 40% in size; note: potency is the fitted concentration of half-maximal effect
Outline: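 Estradiol-stimulated (0.1 nM) VM7Luc4E2 cells exposed to compounds 22 hr; viability measured by fluorescence of cleaved CellTiter-Fluor substrate after 30 min.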

[8] = qHTS assay to identify small molecule antagonists of the androgen receptor (AR) signaling pathway using the MDA cell line in the presence of 0.5 nM R1881 - cell viability counter screen (AID 1259242); note: nearly all actives have a fitted effect of over 45% in size; note: potency is the fitted concentration of half-maximal effect
Outline: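 Live-cell protease fluorescence, CellTiter-Fluor, 30 min at 37C. Cells: MDA-kb2, 3,000/well, preincubated 5 hr. Compounds plus 0.5 nM R1881 final, 16 hr, 37C, 0% CO2.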

[9] = molecular target: Estrogen receptor (Homo sapiens) (UniProt P03372); assay: qHTS assay to identify small molecule antagonists of the estrogen receptor alpha (ER-alpha) signaling pathway using the BG1 cell line in the presence of 0.1 nM 17-beta-estradiol (AID 1259244); note: nearly all actives have a fitted effect of over 50% in size; note: potency is the fitted concentration of half-maximal effect
Outline: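 Luminescence after ONE-Glo (30 min, room temperature) measured ERE-luciferase activity in VM7Luc4E2 cells treated 22 h with compound and 0.1 nM final 17beta-estradiol as stimulator.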

[10] = qHTS assay to identify small molecule HDAC inhibitors (AID 1259364);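 note: wild-type HCT-116 cells with endogenous class I/II HDAC activity; top concentration of the series differs between compounds; nearly all actives have a fitted effect of over 45% in size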
Outline: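 HCT-116 (wild type), 1,500 cells/well, overnight; compound 2 hr 37C 5% CO2; HDAC-Glo I/II reagent 30 min RT; luminescence readout.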

[11] = qHTS assay to identify small molecule HDAC inhibitors - cell viability counter screen (AID 1259365); note: nearly all actives have a fitted effect of over 50% in size; note: potency is the fitted concentration of half-maximal effect
Outline: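 After overnight seeding at 1,500 cells per well, wild-type HCT-116 cultures took up compounds in DMSO for 2hr at 37 C. Viable cell content came from luminescence with CellTiter-Glo.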

[12] = qHTS assay to identify small molecule agonists of the sonic hedgehog signaling (Shh) pathway - cell viability counter screen (AID 1259366); note: nearly all actives have a fitted effect of over 50% in size; note: potency is the fitted concentration of half-maximal effect
Outline: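 Same-well cytotoxicity read. Gli1-Luc reporter 3T3 cells; compounds 24hr, 37C/5% CO2; CellTiter-Fluor fluorescence.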

[13] = qHTS assay to identify small molecule antagonists of the sonic hedgehog signaling (Shh) pathway - cell viability counter screen (AID 1259367); note: nearly all actives have a fitted effect of over 55% in size; note: potency is the fitted concentration of half-maximal effect
Outline: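 Viability was read by CellTiter-Fluor fluorescence in the same wells, reagent added 23 hr into compound treatment and incubated 1 hr at 37C. The 3T3 Gli1-Luc reporter cells (2,000/well) received conditioned medium after compound and ran 24 hr.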

[14] = qHTS assay to identify small molecule agonists of the sonic hedgehog signaling (Shh) pathway (AID 1259368; calls by dose curve; note: nearly all actives have a fitted effect of over 15% in size; note: potency is the fitted concentration of half-maximal effect)
Outline: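 Read-out: firefly luciferase luminescence from a Gli1 response element reporter stably integrated in NIH/3T3-derived 3T3Gli1-Luc cells, measured 30 min at room temperature after reagent addition. Compound exposure lasted 24 hr at 37 C, 5% CO2.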

[15] = qHTS assay to identify small molecule antagonists of the sonic hedgehog signaling (Shh) pathway (AID 1259369; calls by dose curve; note: nearly all actives have a fitted effect of over 45% in size; note: potency is the fitted concentration of half-maximal effect)
Outline: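 Luminescence readout: firefly Luc under Gli1 response element in 3T3Gli1-Luc cells (NIH/3T3 clone). Antagonist mode, stimulation by conditioned medium; compound exposure 24hr at 37 C, 5% CO2.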

[16] = qHTS RealTime-Glo MT Cell Viability Assay in HEK293 cells - 24 hour (AID 1224886); note: nearly all actives have a fitted effect of over 50% in size; note: potency is the fitted concentration of half-maximal effect
Outline: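 Tox21 10K qHTS, HEK293, 600 cells/well, RealTime-Glo reagent co-dispensed with cells; 5 h preincubation, compound by pintool, 37 C, luminescence at 0–40 h.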

[17] = A CellTox Green Cytotoxicity Assay to monitor cytotoxicity in HepG2 cells - 8 hour (AID 1224890); note: nearly all actives have a fitted effect of over 45% in size; note: potency is the fitted concentration of half-maximal effect
Outline: as §1

[18] = qHTS assay to identify small molecule phospholipidosis (PLD) inducers (AID 1259344; active = well fitted curve in the direction sought with a large enough effect; an effect the other way counts as inactive or inconclusive)
Outline: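 Phospholipid accumulation was scored by imaging: fixed, Hoechst-counterstained HepG2 cells stained with LipidTOX Red after 24 h compound exposure at 37 C. Read-outs were pit count and pit intensity per well or per cell, with amiodarone and DMSO controls.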

[19] = molecular target: Androgen receptor (Homo sapiens) (UniProt P10275); assay: qHTS assay to identify small molecule antagonists of the androgen receptor (AR) signaling pathway using the MDA cell line in the presence of 0.5 nM R1881 (AID 1259243)
Outline: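 MDA-kb2, MMTV-luc (AR/GR elements); 3,000 cells/well; cpd + 0.5 nM R1881 final; 16 hr 37C, 0% CO2; ONE-Glo 30 min RT; luminescence.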

Sequence of Estrogen receptor (Homo sapiens) (P03372 whole entry, looked up): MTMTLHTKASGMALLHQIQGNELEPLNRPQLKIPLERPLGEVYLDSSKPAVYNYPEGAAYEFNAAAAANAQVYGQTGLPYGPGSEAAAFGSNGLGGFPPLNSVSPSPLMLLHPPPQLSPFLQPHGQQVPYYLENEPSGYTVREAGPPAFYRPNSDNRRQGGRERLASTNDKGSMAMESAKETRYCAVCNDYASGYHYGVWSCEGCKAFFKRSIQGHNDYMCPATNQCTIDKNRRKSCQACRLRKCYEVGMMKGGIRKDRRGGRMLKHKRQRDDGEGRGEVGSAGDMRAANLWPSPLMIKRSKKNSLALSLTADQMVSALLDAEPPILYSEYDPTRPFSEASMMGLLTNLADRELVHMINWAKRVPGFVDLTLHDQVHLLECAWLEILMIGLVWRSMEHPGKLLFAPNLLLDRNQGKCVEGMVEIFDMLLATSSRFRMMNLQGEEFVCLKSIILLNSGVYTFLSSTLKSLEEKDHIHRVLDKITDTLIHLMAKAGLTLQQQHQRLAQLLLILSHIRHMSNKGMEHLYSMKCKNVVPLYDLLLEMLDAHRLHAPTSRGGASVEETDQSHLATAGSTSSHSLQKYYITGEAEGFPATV
Sequence of Androgen receptor (Homo sapiens) (P10275 whole entry, looked up): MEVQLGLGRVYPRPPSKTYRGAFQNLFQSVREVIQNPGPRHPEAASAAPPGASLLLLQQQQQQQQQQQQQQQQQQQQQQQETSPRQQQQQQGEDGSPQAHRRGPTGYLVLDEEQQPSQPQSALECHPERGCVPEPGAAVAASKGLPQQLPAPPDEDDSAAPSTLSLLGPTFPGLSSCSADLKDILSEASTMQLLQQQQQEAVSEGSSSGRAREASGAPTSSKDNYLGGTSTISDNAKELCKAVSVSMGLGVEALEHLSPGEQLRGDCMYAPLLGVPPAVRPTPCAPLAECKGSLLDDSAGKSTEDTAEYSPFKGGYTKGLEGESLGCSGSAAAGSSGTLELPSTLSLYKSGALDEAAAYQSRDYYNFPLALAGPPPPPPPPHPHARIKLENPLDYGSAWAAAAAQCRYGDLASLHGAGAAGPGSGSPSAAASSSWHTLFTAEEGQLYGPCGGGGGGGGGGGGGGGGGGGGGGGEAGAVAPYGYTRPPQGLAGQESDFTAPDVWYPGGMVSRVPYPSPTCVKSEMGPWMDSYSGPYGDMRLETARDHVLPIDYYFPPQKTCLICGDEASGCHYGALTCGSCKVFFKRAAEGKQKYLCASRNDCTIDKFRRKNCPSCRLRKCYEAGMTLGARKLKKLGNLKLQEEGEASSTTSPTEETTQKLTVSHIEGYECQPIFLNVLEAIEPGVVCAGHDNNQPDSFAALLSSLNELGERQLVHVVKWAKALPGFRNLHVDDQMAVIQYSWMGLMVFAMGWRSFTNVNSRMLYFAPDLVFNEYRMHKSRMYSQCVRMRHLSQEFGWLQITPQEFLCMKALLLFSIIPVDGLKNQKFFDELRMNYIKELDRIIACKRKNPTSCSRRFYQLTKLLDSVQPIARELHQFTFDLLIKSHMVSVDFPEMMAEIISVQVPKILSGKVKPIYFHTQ

| SMILES | Potency [1] | Potency [2] | Potency [3] | Potency [4] | Potency [5] | Potency [6] | Potency [7] | Potency [8] | Potency [9] | Potency [10] | Potency [11] | Potency [12] | Potency [13] | Potency [14] | Potency [15] | Potency [16] | Potency [17] | Potency [18] | Potency [19] |
| --- | --- | --- | --- | --- | --- | --- | --- | --- | --- | --- | --- | --- | --- | --- | --- | --- | --- | --- | --- |
| CCCN(CCC)C(=O)C(CCC(=O)OCCCN1CCN(CCOC(=O)Cc2c(C)n(C(=O)c3ccc(Cl)cc3)c3ccc(OC)cc23)CC1)NC(=O)c1ccccc1 (stereo unspecified) | inactive | 23.9 µM (active) | inactive | 23.9 µM (active) | inactive | inactive | 13.3 µM (active) | inactive | inactive | inactive | inactive | 11.9 µM (active) | 10.6 µM (active) | inactive | 9.44 µM (active) | – | – | – | – |
| CCc1cc(SCc2sc(-c3ccc(C(F)(F)F)cc3)nc2CN2CCN(c3ccc(OC)cc3)CC2)ccc1OCC(=O)O | inactive | inactive | inactive | – | inactive | inactive | inactive | – | – | inactive | 24.3 µM (active) | – | inactive | inactive | – | 21.9 µM (active) | inactive | – | – |
| O=C(Nc1ccc(Oc2ccc(Cl)cc2)c(Cl)c1)c1cc(I)cc(I)c1O | inactive | inactive | inactive | inactive | – | inactive | – | – | – | inactive | inactive | inactive | inactive | – | 29.8 µM (active) | inactive | inactive | inactive | – |
| CSc1cnc(C)cn1 | 56.4 µM (active) | 63.3 µM (active) | 63.3 µM (active) | inactive | 89.4 µM (active) | inactive | inactive | – | inactive | inactive | inactive | inactive | inactive | inactive | inactive | – | 56.4 µM (active) | – | – |
| Clc1ccccc1C(c1ccccc1)(c1ccccc1)n1ccnc1 | inactive | 19.5 µM (active) and inactive | inactive | 24.5 µM (active) | – | inactive | – | 43.3 µM (active) and inactive | 24.3 µM (active) and inactive | inactive | inactive | 13.7 µM (active) | 13.7 µM (active) | inactive | 13.3 µM (active) | 21.9 µM (active) and 6.01 µM (active) | 49 µM (active) and inactive | – | – |
| COc1ccc(C(=O)/C(Br)=C\C(=O)O)cc1 | inactive | 13.8 µM (active) | inactive | – | inactive | inactive | inactive | inactive | inactive | inactive | inactive | – | – | 17.2 µM (active) | 3.86 µM (active) | 38.9 µM (active) | inactive | inactive | – |
| Oc1ccc2c(c1)-c1ccccc1C2 | inactive | 49 µM (active) | inactive | – | inactive | inactive | inactive | – | – | inactive | inactive | – | inactive | inactive | – | – | – | – | 7.7 µM (active) |
